Records with an inconclusive call do not appear. Entries that show only a call come without a potency. The source made the active and inactive calls. Calls follow the shape of the dose curve; as a rule, active = well fitted inhibition curve with a large enough effect; inconclusive = small, poorly fitted or top-dose-only effect; inactive = flat fitted curve, though single readings scatter.
Target: Calcium and integrin-binding protein 1 (Homo sapiens) (UniProt Q99828)
Assay: Primary qHTS for Identification of Calcium Integrin Binding Protein 1 (CIB1) Competitor (AID 1508620);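 also: GST tagged CIB1 binding a fluorescein labelled alphaIIb integrin peptide tracer; top concentration of the series differs between compounds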
Details: CIB1-GST / FITC-alphaIIb peptide fluorescence polarization; series mostly up to 114 µM
Method in brief: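 Fluorescence polarization competition: CIB1-GST (1 uM final) preincubated with compound 15 min at room temperature, then FITC-labeled alphaIIb peptide (100 nM final) added for another 15 min. Polarization read at Ex 480/Em 540.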

Calcium and integrin-binding protein 1 (Homo sapiens), sequence (Q99828 whole entry, looked up): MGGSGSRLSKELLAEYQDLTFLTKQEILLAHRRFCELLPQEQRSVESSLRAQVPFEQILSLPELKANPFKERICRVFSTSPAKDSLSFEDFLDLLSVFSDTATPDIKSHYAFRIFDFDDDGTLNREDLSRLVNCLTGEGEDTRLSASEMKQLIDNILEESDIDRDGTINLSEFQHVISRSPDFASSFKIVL

| SMILES | Potency |
| --- | --- |
| Cc1cc(C)nc(NC(=S)N2CCN(c3cccc(Cl)c3Cl)CC2)c1 | inactive |
| Cc1cnc(-c2ccccc2C(C)C)nc1NCc1cccnc1 | inactive |
| O=c1c2ccc(C(F)(F)F)cc2nc2sc(Nc3ccc4c(c3)CCC4)nn12 | inactive |
| CC(Cc1ccccc1)C(=O)Nc1ccc(Cl)cc1C(=O)O (configuration not stated) | inactive |
| CC(C)(C)c1ccccc1Nc1nc(C#N)nc(NC2CCCC2)n1 | inactive |
| Cc1c(C(=O)OCC2CCCC2)[nH]c2c1C(=O)CC(c1ccco1)C2 (configuration not stated) | inactive |
| CCOc1ccc(NC(=O)NCC2CCCN2c2ccc(OC)cc2)cc1 (configuration not stated) | inactive |
| Cc1cc(N[S+](=O)([O-])c2ccc(NC(=O)Cc3ccc4nccnc4c3)cc2)no1 | inactive |
| Cc1cc(CNc2ncnc3ccc(-c4ccc5c(c4)OCO5)cc23)c(C)o1 | inactive |
| CCCCn1cnc2cc(C(=O)N3CCCCC3)ccc21 | inactive |
| Cc1cc2c(s1)c1cnn(Cc3ccc(-n4cncn4)cc3)c(=O)c1n2C | inactive |
| COc1ccnc(NC(=S)N2CCN(c3ncc(C(F)(F)F)cc3Cl)CC2)c1 | inactive |
| COC(=O)c1ccnc(NCc2ccc(O)c3ncccc23)c1 | inactive |
| CNc1cccc(S(=O)(=O)N2CCCN(S(=O)(=O)c3ccc4c(c3)OCCO4)CC2)c1 | inactive |
| COc1ccc(C2Nc3ccccc3C(=O)N2Cc2ccco2)cc1COc1c(C(C)C)cccc1C(C)C (configuration not stated) | inactive |
| COc1ccc(O)c(C2Nc3ccccc3C(=O)N2Cc2ccccc2)c1 (configuration not stated) | inactive |
| Cc1cc(C)nc(NC(=S)N2CCN(c3cnccn3)CC2)c1 | inactive |
| Cc1ccsc1CN(C)c1ncnc2ccc(-c3ccoc3)cc12 | inactive |
| N#CN1CCC(NC(=O)c2cccc(F)c2)CC1 | inactive |
| Cc1ccc2nc3sc(C(=O)NC4CCCC4)cc3cc2c1 | inactive |
| CC(=O)Nc1sc2c(c1-c1ccc3[nH]ccc3c1)CCNC2 | inactive |
| CCCCc1nnc(-c2cnn(C)c2N)n1CCCn1ccnc1 | inactive |

Source: PubChem BioAssay (NCATS)
